How the values were obtained:
[1] = molecular target: Serine/threonine-protein kinase PLK3 (Homo sapiens) (UniProt Q9H4B4); settings: at 1 µM
[2] = molecular target: Serine/threonine-protein kinase PLK3 (Homo sapiens) (UniProt Q9H4B4); settings: at 10 µM
[3] = molecular target: T1, cAMP-dependent protein kinase catalytic subunit PRKX (Homo sapiens) (UniProt P51817); settings: at 1 µM
T1 sequence (whole entry): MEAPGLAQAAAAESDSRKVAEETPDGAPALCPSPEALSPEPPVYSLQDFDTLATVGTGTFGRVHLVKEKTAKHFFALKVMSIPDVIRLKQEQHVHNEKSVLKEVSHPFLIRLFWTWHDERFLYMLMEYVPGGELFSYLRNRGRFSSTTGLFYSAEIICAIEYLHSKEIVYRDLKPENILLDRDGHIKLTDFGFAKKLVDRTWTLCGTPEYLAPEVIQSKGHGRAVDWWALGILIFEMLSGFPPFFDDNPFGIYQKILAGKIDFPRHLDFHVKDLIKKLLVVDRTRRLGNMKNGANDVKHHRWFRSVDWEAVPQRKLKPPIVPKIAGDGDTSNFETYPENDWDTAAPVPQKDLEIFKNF

[4] = molecular target: T1, cAMP-dependent protein kinase catalytic subunit PRKX (Homo sapiens); settings: at 10 µM
[5] = molecular target: Protein-tyrosine kinase 2-beta (Homo sapiens) (UniProt Q14289); settings: at 1 µM
[6] = molecular target: Protein-tyrosine kinase 2-beta (Homo sapiens) (UniProt Q14289); settings: at 10 µM
[7] = molecular target: Receptor-interacting serine/threonine-protein kinase 2 (Homo sapiens) (UniProt O43353); settings: at 1 µM
[8] = molecular target: Receptor-interacting serine/threonine-protein kinase 2 (Homo sapiens) (UniProt O43353); settings: at 10 µM
[9] = molecular target: Proto-oncogene tyrosine-protein kinase receptor Ret (Homo sapiens) (UniProt P07949); settings: at 1 µM
[10] = molecular target: Proto-oncogene tyrosine-protein kinase receptor Ret (Homo sapiens) (UniProt P07949); settings: at 10 µM
[11] = molecular target: Macrophage-stimulating protein receptor (Homo sapiens) (UniProt Q04912); settings: at 10 µM
[12] = molecular target: T2, Tyrosine-protein kinase receptor TYRO3 (Homo sapiens) (UniProt Q06418); settings: at 1 µM
T2 sequence (whole entry): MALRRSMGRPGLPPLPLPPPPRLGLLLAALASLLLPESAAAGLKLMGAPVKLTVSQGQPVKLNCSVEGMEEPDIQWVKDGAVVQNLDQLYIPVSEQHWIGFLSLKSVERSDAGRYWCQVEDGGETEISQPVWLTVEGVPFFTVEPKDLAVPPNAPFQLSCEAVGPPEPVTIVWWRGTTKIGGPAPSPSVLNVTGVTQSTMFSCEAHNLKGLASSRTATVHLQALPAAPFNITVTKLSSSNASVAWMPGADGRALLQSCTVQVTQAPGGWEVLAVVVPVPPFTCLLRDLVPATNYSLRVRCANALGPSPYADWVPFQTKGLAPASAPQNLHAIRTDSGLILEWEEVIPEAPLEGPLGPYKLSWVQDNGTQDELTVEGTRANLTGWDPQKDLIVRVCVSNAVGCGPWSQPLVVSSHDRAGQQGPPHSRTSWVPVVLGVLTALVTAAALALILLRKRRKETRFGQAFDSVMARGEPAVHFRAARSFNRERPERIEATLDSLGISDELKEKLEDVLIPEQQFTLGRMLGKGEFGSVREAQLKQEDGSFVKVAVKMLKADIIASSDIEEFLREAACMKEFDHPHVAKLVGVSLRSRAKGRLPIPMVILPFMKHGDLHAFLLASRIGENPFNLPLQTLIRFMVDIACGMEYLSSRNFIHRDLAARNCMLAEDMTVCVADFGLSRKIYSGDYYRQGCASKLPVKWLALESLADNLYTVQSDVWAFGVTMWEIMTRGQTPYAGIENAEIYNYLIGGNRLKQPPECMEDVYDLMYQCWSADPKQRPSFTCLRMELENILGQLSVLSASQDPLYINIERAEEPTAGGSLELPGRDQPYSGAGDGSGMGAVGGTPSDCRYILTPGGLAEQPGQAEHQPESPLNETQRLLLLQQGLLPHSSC

[13] = molecular target: T2, Tyrosine-protein kinase receptor TYRO3 (Homo sapiens); settings: at 10 µM
[14] = molecular target: Rho-associated protein kinase 1 (Homo sapiens) (UniProt Q13464); settings: at 10 µM
[15] = molecular target: Rho-associated protein kinase 2 (Homo sapiens) (UniProt O75116); settings: at 1 µM
[16] = molecular target: Rho-associated protein kinase 2 (Homo sapiens) (UniProt O75116); settings: at 10 µM
[17] = molecular target: Macrophage-stimulating protein receptor (Homo sapiens) (UniProt Q04912); settings: at 1 µM
[18] = molecular target: Proto-oncogene tyrosine-protein kinase ROS (Homo sapiens) (UniProt P08922); settings: at 1 µM
[19] = molecular target: Proto-oncogene tyrosine-protein kinase ROS (Homo sapiens) (UniProt P08922); settings: at 10 µM
[20] = molecular target: Rho-associated protein kinase 1 (Homo sapiens) (UniProt Q13464); settings: at 1 µM

Proto-oncogene tyrosine-protein kinase receptor Ret (Homo sapiens), sequence (P07949 whole entry): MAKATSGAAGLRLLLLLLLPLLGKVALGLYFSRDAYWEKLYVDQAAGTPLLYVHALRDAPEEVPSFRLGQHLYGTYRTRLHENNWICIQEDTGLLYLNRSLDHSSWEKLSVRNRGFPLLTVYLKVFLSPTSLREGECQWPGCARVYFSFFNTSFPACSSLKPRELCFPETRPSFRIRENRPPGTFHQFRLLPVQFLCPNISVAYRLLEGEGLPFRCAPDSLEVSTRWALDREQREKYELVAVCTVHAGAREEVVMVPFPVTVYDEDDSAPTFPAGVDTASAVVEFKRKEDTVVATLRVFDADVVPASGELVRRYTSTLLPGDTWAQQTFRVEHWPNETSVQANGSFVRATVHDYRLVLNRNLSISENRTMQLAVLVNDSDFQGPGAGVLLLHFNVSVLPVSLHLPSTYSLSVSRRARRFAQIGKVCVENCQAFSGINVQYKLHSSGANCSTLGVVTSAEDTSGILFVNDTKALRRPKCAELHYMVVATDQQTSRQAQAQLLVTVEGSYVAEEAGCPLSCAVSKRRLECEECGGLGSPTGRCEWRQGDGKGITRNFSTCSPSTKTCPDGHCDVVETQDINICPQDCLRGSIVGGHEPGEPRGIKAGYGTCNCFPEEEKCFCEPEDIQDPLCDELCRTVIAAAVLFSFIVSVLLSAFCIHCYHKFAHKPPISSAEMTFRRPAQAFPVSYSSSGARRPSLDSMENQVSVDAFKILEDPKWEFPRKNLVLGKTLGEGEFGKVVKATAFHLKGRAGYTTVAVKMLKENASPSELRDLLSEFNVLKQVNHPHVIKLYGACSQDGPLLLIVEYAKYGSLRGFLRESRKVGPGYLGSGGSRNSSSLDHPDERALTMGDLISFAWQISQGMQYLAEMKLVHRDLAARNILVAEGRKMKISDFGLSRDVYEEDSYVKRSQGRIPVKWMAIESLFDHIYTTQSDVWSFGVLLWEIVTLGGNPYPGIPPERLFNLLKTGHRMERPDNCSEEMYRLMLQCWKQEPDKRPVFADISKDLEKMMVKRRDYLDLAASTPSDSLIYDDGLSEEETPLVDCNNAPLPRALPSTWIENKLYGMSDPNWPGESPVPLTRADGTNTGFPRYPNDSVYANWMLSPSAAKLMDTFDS
Receptor-interacting serine/threonine-protein kinase 2 (Homo sapiens), sequence (O43353 whole entry): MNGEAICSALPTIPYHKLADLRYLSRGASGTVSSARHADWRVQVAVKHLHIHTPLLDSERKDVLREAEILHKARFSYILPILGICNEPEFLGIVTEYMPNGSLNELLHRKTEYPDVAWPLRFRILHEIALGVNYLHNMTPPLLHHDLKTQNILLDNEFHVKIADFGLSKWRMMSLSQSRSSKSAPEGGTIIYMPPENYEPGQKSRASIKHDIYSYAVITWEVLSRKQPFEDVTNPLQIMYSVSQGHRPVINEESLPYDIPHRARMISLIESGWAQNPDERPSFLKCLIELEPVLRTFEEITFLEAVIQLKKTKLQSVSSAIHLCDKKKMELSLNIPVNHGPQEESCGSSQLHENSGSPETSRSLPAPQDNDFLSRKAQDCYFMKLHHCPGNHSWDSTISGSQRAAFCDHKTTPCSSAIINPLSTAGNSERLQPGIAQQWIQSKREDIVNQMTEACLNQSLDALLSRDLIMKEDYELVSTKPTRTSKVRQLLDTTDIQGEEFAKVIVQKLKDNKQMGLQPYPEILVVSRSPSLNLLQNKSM
Proto-oncogene tyrosine-protein kinase ROS (Homo sapiens), sequence (P08922 whole entry): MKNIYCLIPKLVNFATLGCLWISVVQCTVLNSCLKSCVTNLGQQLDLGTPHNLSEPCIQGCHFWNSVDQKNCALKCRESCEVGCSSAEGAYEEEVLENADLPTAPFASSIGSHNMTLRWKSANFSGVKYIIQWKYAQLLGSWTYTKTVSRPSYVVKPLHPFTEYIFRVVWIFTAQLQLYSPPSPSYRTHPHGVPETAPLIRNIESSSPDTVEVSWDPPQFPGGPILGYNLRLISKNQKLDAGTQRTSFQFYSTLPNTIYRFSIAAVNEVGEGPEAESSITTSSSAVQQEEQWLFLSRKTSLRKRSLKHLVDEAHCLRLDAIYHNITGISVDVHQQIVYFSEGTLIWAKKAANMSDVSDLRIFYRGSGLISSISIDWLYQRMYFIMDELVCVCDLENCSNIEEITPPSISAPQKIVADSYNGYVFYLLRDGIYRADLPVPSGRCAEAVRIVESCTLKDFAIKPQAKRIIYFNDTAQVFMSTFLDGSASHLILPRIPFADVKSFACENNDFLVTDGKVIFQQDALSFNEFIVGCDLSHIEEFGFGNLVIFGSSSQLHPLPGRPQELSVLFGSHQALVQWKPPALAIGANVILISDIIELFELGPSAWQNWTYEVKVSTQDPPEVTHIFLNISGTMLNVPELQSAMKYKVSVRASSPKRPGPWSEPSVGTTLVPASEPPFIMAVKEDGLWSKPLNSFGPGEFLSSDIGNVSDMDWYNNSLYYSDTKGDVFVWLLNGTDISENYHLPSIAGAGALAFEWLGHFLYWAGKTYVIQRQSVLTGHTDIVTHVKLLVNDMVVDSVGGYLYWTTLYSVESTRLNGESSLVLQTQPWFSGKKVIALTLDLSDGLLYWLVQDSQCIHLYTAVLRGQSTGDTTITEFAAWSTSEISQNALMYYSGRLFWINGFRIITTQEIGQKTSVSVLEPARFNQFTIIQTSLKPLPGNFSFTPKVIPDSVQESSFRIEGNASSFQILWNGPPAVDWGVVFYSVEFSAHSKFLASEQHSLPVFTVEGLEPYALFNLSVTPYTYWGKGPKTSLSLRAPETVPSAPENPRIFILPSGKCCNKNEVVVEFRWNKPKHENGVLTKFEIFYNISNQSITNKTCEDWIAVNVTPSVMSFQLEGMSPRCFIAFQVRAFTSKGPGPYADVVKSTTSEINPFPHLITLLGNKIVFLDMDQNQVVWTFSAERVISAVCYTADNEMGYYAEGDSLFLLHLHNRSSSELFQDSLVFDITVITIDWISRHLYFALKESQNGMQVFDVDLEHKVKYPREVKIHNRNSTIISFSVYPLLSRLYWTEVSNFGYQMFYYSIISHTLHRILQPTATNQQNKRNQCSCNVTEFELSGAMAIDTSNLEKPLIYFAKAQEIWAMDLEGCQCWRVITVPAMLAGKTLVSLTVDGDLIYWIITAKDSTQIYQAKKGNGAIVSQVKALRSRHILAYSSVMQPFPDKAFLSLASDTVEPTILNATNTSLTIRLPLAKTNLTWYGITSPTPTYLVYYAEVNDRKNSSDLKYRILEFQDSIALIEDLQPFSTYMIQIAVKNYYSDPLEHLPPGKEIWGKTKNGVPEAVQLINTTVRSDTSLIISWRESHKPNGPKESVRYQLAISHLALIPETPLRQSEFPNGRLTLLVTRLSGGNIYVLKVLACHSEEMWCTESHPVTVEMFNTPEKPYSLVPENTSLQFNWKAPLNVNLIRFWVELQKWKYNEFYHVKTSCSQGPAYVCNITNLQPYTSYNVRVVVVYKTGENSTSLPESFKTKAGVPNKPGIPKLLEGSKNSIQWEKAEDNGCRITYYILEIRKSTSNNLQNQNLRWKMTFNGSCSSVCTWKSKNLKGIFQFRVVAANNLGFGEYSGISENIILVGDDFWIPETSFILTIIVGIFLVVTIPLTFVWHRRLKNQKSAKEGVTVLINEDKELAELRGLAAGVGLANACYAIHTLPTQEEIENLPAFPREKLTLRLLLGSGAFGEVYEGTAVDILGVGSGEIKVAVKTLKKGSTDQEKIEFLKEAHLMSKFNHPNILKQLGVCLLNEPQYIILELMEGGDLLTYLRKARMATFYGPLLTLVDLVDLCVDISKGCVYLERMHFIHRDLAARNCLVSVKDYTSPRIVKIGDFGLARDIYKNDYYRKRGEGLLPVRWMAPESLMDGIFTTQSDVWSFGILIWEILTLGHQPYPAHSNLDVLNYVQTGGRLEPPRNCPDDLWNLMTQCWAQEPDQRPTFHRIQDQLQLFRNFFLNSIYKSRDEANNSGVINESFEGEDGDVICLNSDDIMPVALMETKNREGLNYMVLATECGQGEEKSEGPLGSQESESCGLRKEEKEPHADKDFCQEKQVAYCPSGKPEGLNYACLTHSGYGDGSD
Serine/threonine-protein kinase PLK3 (Homo sapiens), sequence (Q9H4B4 whole entry, looked up): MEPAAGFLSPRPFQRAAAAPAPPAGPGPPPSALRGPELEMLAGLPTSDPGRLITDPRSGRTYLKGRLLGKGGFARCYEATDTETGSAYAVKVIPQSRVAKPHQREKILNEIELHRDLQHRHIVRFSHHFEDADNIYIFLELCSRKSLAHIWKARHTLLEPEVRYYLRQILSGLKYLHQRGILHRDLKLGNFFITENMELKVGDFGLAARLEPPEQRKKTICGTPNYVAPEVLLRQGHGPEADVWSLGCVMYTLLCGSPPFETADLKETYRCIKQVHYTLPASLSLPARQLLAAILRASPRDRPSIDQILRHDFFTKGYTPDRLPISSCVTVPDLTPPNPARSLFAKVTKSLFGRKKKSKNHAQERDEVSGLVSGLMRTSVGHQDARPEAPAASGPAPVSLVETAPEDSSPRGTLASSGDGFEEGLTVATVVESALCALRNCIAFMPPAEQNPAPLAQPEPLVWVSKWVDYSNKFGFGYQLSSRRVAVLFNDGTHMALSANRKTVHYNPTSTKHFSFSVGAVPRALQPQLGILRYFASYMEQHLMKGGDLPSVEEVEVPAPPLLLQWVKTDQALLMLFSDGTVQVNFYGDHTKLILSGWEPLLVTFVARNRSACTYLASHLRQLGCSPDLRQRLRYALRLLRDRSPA

Structure (SMILES)	residual activity [1]	residual activity [2]	residual activity [3]	residual activity [4]	residual activity [5]	residual activity [6]	residual activity [7]	residual activity [8]	residual activity [9]	residual activity [10]	residual activity [11]	residual activity [12]	residual activity [13]	residual activity [14]	residual activity [15]	residual activity [16]	residual activity [17]	residual activity [18]	residual activity [19]	residual activity [20]
COc1ccc(-c2cnc3c(-c4ccsc4)cnn3c2)cc1	87% (inactive)	97%	81%	93%	136%	94%	99%	92%	89%	99%	87%	95%	93%							
CC(C)[C@H](CO)Nc1nc(Nc2cc(N)cc(Cl)c2)c2ncn(C(C)C)c2n1	99% (inactive)	77%		88%	59%	7%	85%	77%	83%	21%	62%	84%	53%	84%	91%	52%	96%			
COc1cc2ncnc(Nc3cccc(Cl)c3)c2cc1OC	83% (inactive)		122%		117%	76%	26%	16%	39%	6%	83%	62%	15%		103%	87%	116%	100%	105%	
CC(C)(C)c1nc2c3ccc(F)cc3c3c(=O)[nH]ccc3c2[nH]1	55% (inactive)	64%					18%	20%	18%	36%		75%			57%	58%				
CCOC(=O)c1c(C)[nH]c(/C=C2\C(=O)Nc3ccccc32)c1C	86% (inactive)	88%			80%	45%	96%	99%	24%	14%										
O=C(NC(NC(=S)Nc1ccc(F)c([N+](=O)[O-])c1)C(Cl)(Cl)Cl)C(c1ccccc1)c1ccccc1 (stereo unspecified)	100% (inactive)	98%	82%	52%			92%	92%			93%				99%	102%	88%	103%	94%	
O=C1Nc2ccc(Cl)cc2/C1=C/c1cc(Cl)c(O)c(Cl)c1	94% (inactive)	95%	59%	63%	96%	28%	32%	25%	91%	77%	57%	71%	57%	121%	96%	65%	61%	92%	90%	
NC(=O)Nc1sc(-c2ccc(F)cc2)cc1C(N)=O	88% (inactive)	81%	85%	55%	56%	10%	67%	29%	30%	1%	56%	91%	41%	101%	89%	53%	73%	91%	94%	
NC(=O)c1cccc(-c2cc(Nc3ccc(OC(F)(F)F)cc3)ncn2)c1	100% (inactive)	97%			128%	95%	93%	56%		87%					125%	94%				
O=C1C(Cl)=C(N2C(=O)CCC2=O)C(=O)c2ccccc21	96% (inactive)	93%	93%	92%	91%		92%	95%	102%	86%	81%			88%	45%	16%	92%	101%	97%	
COc1cc2nccc(Oc3ccc(NC(=S)NC(=O)c4ccccc4C)cc3)c2cc1OC	80% (inactive)	89%	68%	52%	82%	60%	51%	34%	75%	78%	0%	45%	18%		87%	70%	30%	79%	52%	
Nc1ncnc2[nH]nc(Nc3ccc(F)cc3)c12	103% (inactive)	94%		21%	101%	79%	46%	21%	72%	18%	67%	104%	50%	101%	104%	91%		104%	95%	128%
CCCC(=O)Oc1ccc2[nH]c(C(=O)c3cc4ccccc4[nH]3)cc2c1	93% (inactive)	85%	88%	92%	122%	85%	91%	89%	94%		74%	92%	98%	128%	93%	83%	102%	86%	90%	103%
Nc1ncnc2c1c(-c1ccc(Oc3ccccc3)cc1)cn2C1CCCC1	80% (inactive)	91%	85%	66%	86%	25%	21%	15%	0%	-1%	55%	59%	14%	122%	90%	70%	92%	88%	82%	116%
Nc1n[nH]c2nc3ccccc3nc12	89% (inactive)	83%	118%	84%		92%	94%		100%	82%		99%	100%		94%	84%				
CCCCc1c(-c2ccc(O)cc2)[nH]c2nccnc12	100% (inactive)	100%	93%	100%	54%	26%	38%	30%	45%	48%		100%	99%		96%	94%		93%	82%	
N#C/C(=C\c1ccc(O)c(O)c1)C(=O)NCc1ccccc1		80%																		

Reference: ChEMBL document CHEMBL2218924, “A broad activity screen in support of a chemogenomic map for kinase signalling research and drug discovery” (Biochem J, 2013)
